Where “and” joins values, the source holds several entries; their conditions need not be identical. Equal entries are not always repeated. The campaign covered roughly 5,500 compounds. About 2,000 (36%) were called active. Not shown: some 18% with an inconclusive outcome. Rule as the data show it: active = normalized growth mostly below about 0.91 (no sharp cut-off); inconclusive = no clear call, values can overlap the other calls; inactive = mostly above about 0.92. This is one part of the list.
Experiment: chemical genetic growth profiling, strain panel (AID 1159580);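 also: tested at 20 µM; growth read once vehicle control cultures reached saturation at 30 °C; 1 = growth at the plate median or of vehicle wells; lower values mean less growth of the strain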
Details: S. cerevisiae deletion strains, growth OD

Measured: normalized growth

Cn1cnc([N+](=O)[O-])c1Sc1ncnc2nc[nH]c12
inactive: locus YAL021C, strain ccr4, active compounds read low 1.03 | locus YAL026C, strain drs2, active compounds read low 1.04 | locus YAL030W, strain snc1, active compounds read low 1.02 | locus YAL040C, strain CLN3, active compounds read low 1.01 | locus YBL061C, strain skt5, active compounds read low 1.03 | locus YBR009C, strain hhf1, active compounds read low 1.01 | locus YBR021W, strain FUR4, active compounds read low 1.02 | locus YBR023C, strain chs3, active compounds read low 1.02 | locus YBR171W, strain sec66, active compounds read low 1.02 | locus YBR229C, strain ROT2, active compounds read low 1.01 | locus YBR231C, strain swc5, active compounds read low 1.01 | locus YBR279W, strain paf1, active compounds read low 1.01 | locus YCL011C, strain gbp2, active compounds read low 1.01 | locus YCL016C, strain dcc1, active compounds read low 1.04 | locus YCL029C, strain bik1, active compounds read low 0.997 | locus YCL069W, strain vba3, active compounds read low 1.02 | locus YCR088W, strain abp1, active compounds read low 1.02 | locus YDL005C, strain med2, active compounds read low 1.01 | locus YDL035C, strain GPR1, active compounds read low 1.03 | locus YDL040C, strain nat1, active compounds read low 1.02 | locus YDL074C, strain BRE1, active compounds read low 1.01 | locus YDL101C, strain DUN1, active compounds read low 1.01 | locus YDL134C, strain PPH21, active compounds read low 1.02 | locus YDL185W, strain tfp1, active compounds read low 1 | locus YDL192W, strain arf1, active compounds read low 0.994 | locus YDR001C, strain nth1, active compounds read low 1.02 | locus YDR069C, strain doa4, active compounds read low 1.02 | locus YDR101C, strain arx1, active compounds read low 0.999 | locus YDR137W, strain rgp1, active compounds read low 1.02 | locus YDR150W, strain NUM1, active compounds read low 0.999 | locus YDR159W, strain sac3, active compounds read low 1 | locus YDR162C, strain NBP2, active compounds read low 1.03 | locus YDR195W, strain ref2 0.996 | locus YDR297W, strain sur2, active compounds read low 1.03 | locus YDR318W, strain mcm21, active compounds read low 0.996 | locus YDR334W, strain swr1, active compounds read low 1.03 | locus YDR335W, strain msn5, active compounds read low 1.01 | locus YDR363W, strain ESC2, active compounds read low 1.01 | locus YDR388W, active compounds read low 0.985 | locus YDR392W, strain spt3, active compounds read low 1.04 | locus YDR502C, strain sam2, active compounds read low 0.985 | locus YEL003W, strain gim4, active compounds read low 1.03 | locus YEL037C, strain rad23, active compounds read low 1.01 | locus YEL061C, strain CIN8 (second series), active compounds read low 1.03 | locus YEL061C, strain CIN8, active compounds read low 1.01 | locus YER002W, strain NOP16, active compounds read low 0.995 | locus YER015W, strain faa2, active compounds read low 1.02 | locus YER016W, strain bim1, active compounds read low 1.01 | locus YER110C, active compounds read low 0.989 | locus YER111C, strain swi4, active compounds read low 1.03 | locus YER155C, strain BEM2 (second series), active compounds read low 0.996 | locus YER155C, strain BEM2, active compounds read low 1.01 | locus YER167W, strain BCK2, active compounds read low 1.02 | locus YFR010W, strain ubp6, active compounds read low 1 | locus YGL078C, strain dbp3, active compounds read low 0.988 | locus YGL086W, strain mad1, active compounds read low 0.991 | locus YGL167C, strain pmr1, active compounds read low 1.02 | locus YGL173C, strain kem1, active compounds read low 1.02 | locus YGL227W, strain vid30, active compounds read low 1 | locus YGL240W, strain doc1, active compounds read low 1.04 | locus YGL248W, strain PDE1, active compounds read low 1.01 | locus YGL253W, strain hxk2, active compounds read low 1.03 | locus YGR078C, strain PAC10, active compounds read low 1.01 | locus YGR135W, strain pre9, active compounds read low 0.991 | locus YGR229C, strain SMI1, active compounds read low 1.03 | locus YGR252W, strain gcn5, active compounds read low 0.974 | locus YHR013C, strain ard1, active compounds read low 1.02 | locus YHR027C, strain rpn1, active compounds read low 1.03 | locus YHR030C, strain SLT2, active compounds read low 1.02 and 1.08 | locus YHR079C, strain IRE1 (second series), active compounds read low 0.995 | locus YHR079C, strain IRE1, active compounds read low 1.05 | locus YHR094C, strain hxt1, active compounds read low 0.994 | locus YHR129C, strain ARP1, active compounds read low 1.01 | locus YHR142W, strain chs7, active compounds read low 1.06 | locus YHR200W, strain rpn10, active compounds read low 0.994 | locus YIL066C, strain RNR3, active compounds read low 1.03 | locus YIL073C, strain SPO22, active compounds read low 1.02 | locus YIL125W, strain kgd1, active compounds read low 0.991 | locus YIR030C, strain dcg1, active compounds read low 0.992 | locus YJL092W, strain hpr5, active compounds read low 1.02 | locus YJL095W, strain BCK1 (second series), active compounds read low 1 | locus YJL095W, strain BCK1, active compounds read low 0.988 and 1.05 | locus YJL115W, strain asf1, active compounds read low 1.05 | locus YJL129C, strain trk1, active compounds read low 1.03 | locus YJL134W, strain LCB3, active compounds read low 1.01 | locus YJL154C, strain vps35, active compounds read low 1.02 | locus YJL164C, strain tpk1, active compounds read low 1.04 | locus YJL166W, strain qcr8, active compounds read low 1.02 | locus YJL168C, strain set2, active compounds read low 0.993 | locus YJL187C, strain SWE1 (second series), active compounds read low 0.997 | locus YJR043C, strain POL32, active compounds read low 1.04 | locus YJR066W, strain TOR1, active compounds read low 0.998 | locus YJR075W, strain HOC1, active compounds read low 1.01 and 0.99

Source: PubChem BioAssay AID1159580 (chemical genetic matrix, 2015)
